# Data taken from PubChem BioAssay (NCI).
# Compounds without any hit were thinned out: in the full panel of roughly 83,000, 20% have a hit.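 Percent growth is the endpoint: 0 to 100 indicates growth inhibition (40 means 60% inhibition), 0 means no net growth, and negative values indicate cell death.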 Unmarked numbers belong to inactive results. Calls of active or inactive are those of the source. How the source made its calls: active means growth percent below 10; inactive means the rest.
# Assays:
# Test in all cases: NCI-60 one-dose screen, 48 h (100 = growth as untreated, 0 = no growth, -100 = all killed)
# Details in all cases: 10 µM unless noted
# SK-MEL-2 melanoma = test system: SK-MEL-2 melanoma
# EKVX NSCLC = test system: EKVX NSCLC
# SN12C renal = test system: SN12C renal
# UO-31 renal = test system: UO-31 renal
# TK-10 renal = test system: TK-10 renal
# ACHN renal = test system: ACHN renal
# CAKI-1 renal = test system: CAKI-1 renal
# A498 renal = test system: A498 renal
# CCRF-CEM leukemia = test system: CCRF-CEM leukemia
# MOLT-4 leukemia = test system: MOLT-4 leukemia
# RPMI-8226 leukemia = test system: RPMI-8226 leukemia
# OVCAR-8 ovarian = test system: OVCAR-8 ovarian
# OVCAR-5 ovarian = test system: OVCAR-5 ovarian
# OVCAR-4 ovarian = test system: OVCAR-4 ovarian
# SK-OV-3 ovarian = test system: SK-OV-3 ovarian
# IGROV1 ovarian = test system: IGROV1 ovarian
# OVCAR-3 ovarian = test system: OVCAR-3 ovarian
# HS 578T breast = test system: HS 578T breast
# NCI/ADR-RES ovarian = test system: NCI/ADR-RES ovarian
# SR leukemia = test system: SR leukemia
SMILES,growth (SK-MEL-2 melanoma),growth (EKVX NSCLC),growth (SN12C renal),growth (UO-31 renal),growth (TK-10 renal),growth (ACHN renal),growth (CAKI-1 renal),growth (A498 renal),growth (CCRF-CEM leukemia),growth (MOLT-4 leukemia),growth (RPMI-8226 leukemia),growth (OVCAR-8 ovarian),growth (OVCAR-5 ovarian),growth (OVCAR-4 ovarian),growth (SK-OV-3 ovarian),growth (IGROV1 ovarian),growth (OVCAR-3 ovarian),growth (HS 578T breast),growth (NCI/ADR-RES ovarian),growth (SR leukemia)
COC(=O)C1=C(C)C(=O)CC1,115%,131%,98.3%,89%,108%,99.7%,116%,109%,99.6%,101%,110%,109%,99.6%,119%,112%,112%,114%,104%,135%,
O=S(=O)(O)c1cccc2cccnc12,108%,110%,103%,76.8%,118%,111%,96.1%,104%,103%,100%,107%,112%,106%,118%,114%,101%,95.3%,95.2%,106%,
Cc1ccc2nc(N)nnc2c1,107%,113%,98.4%,87.5%,108%,108%,83.7%,95.2%,102%,100%,95.4%,112%,102%,108%,93.7%,109%,92.7%,93.3%,96%,
ClCc1cccc2c(CCl)cccc12,84.3%,82.2%,64.5%,60.4%,86.8%,31.5%,15.2%,107%,29.8%,27.7%,31%,63.8%,114%,94.4%,83%,54.9%,62.7%,98.8%,69.2%,
C[C@H](CCC[C@H](C)OS(=O)(=O)c1ccccc1)OS(=O)(=O)c1ccccc1,98.8%,95.2%,99.3%,78.8%,103%,106%,92.6%,133%,120%,115%,121%,101%,115%,103%,101%,73%,109%,105%,116%,
C=CCc1cc(OC)c(OC)c(OC)c1,108%,111%,99.5%,105%,104%,108%,100%,100%,104%,104%,110%,102%,99.2%,112%,114%,110%,93.1%,103%,105%,
CN1CCCN(C(c2ccccc2)c2ccc(Br)cc2)CC1 (stereo unspecified),113%,66.9%,65.4%,60.5%,61.4%,50.6%,49.2%,74.2%,96.6%,55.5%,84.1%,93.9%,92.6%,84.7%,81.5%,78.6%,69.9%,42.4%,79.1%,
CN1C(=O)NC(c2ccc(Cl)cc2)(c2ccc(Cl)cc2)C1=O,80.6%,91.5%,103%,61.5%,129%,108%,92.9%,110%,-30.3% (active),89.1%,84.2%,102%,112%,96.4%,115%,91%,104%,90.4%,86.8%,
Cn1c2ccccc2c2nnc(NCCCCO)nc21,108%,76.3%,94.3%,68.4%,123%,87.2%,66.4%,105%,107%,97.7%,69.6%,100%,86.5%,94.6%,86.5%,57.8%,88.6%,81.6%,94.3%,
Oc1ccc2ccccc2c1CN1CCOCC1,103%,113%,107%,74.6%,123%,103%,94.6%,112%,95.3%,99.6%,97.5%,105%,113%,108%,104%,106%,120%,112%,113%,
c1ccc2c(NCCCN3CCN(CCCNc4c5ccccc5nc5ccccc45)CC3)c3ccccc3nc2c1,-76.8% [100 µM] (active),-48.6% [100 µM] (active),-35.9% [100 µM] (active),-27.6% [100 µM] (active),-9.59% [100 µM] (active),-60.9% [100 µM] (active),-15.5% [100 µM] (active),-31.9% [100 µM] (active),-0.0236% [100 µM] (active),-5.28% [100 µM] (active),-9.92% [100 µM] (active),-37.8% [100 µM] (active),-31.3% [100 µM] (active),-48.8% [100 µM] (active),-28.4% [100 µM] (active),-31.6% [100 µM] (active),-34.4% [100 µM] (active),-19.1% [100 µM] (active),35.7% [100 µM],
NC(=S)N/N=C/c1ccc(OC(=O)COc2ccccc2)cn1,69.3%,109%,34.7%,24.5%,74.7%,8.03% (active),3.88% (active),70.5%,18.9%,22.3%,55.2%,29.6%,120%,69.1%,90.4%,54.6%,60.2%,116%,26.8%,
O=CNCCc1ccccc1,105%,97.3%,90%,87.8%,92.4%,98.5%,93.8%,111%,103%,96.8%,102%,102%,97.7%,103%,97%,110%,115%,102%,106%,
O=C(N/N=C\c1ccc(Cl)cc1Cl)c1ccncc1,94.4%,101%,98.7%,90.7%,91.4%,105%,99%,95.8%,99.6%,94.5%,91.5%,101%,105%,106%,117%,96.3%,113%,123%,102%,
CCOP(=O)(NC(c1ccccc1)c1ccccc1)OCC,109%,109%,146%,84.4%,112%,103%,93%,102%,103%,106%,104%,98.1%,108%,106%,107%,92.2%,112%,107%,104%,
CC(c1ccccc1)N1C(=O)CSC1=S (stereo unspecified),1.02% (active),52.1%,62.4%,49.2%,42.3%,50.7%,61.1%,78.1%,63.8%,28.3%,16.9%,34.2%,91.2%,29.7%,104%,-31.6% (active),-13.1% (active),81.3%,-62.5% (active),
Nc1ccc2ccccc2c1-c1c(N)ccc2ccccc12,15.5%,36.5%,37%,40.8%,34.9%,38.8%,28.6%,14.6%,12.9%,17.4%,24.9%,44%,57.1%,66%,30.8%,45.8%,5.64% (active),35.6%,16.5%,

SMILES,growth (SK-MEL-2 melanoma),growth (EKVX NSCLC),growth (SN12C renal),growth (UO-31 renal),growth (TK-10 renal),growth (ACHN renal),growth (CAKI-1 renal),growth (A498 renal),growth (CCRF-CEM leukemia),growth (MOLT-4 leukemia),growth (RPMI-8226 leukemia),growth (OVCAR-8 ovarian),growth (OVCAR-5 ovarian),growth (OVCAR-4 ovarian),growth (SK-OV-3 ovarian),growth (IGROV1 ovarian),growth (OVCAR-3 ovarian),growth (HS 578T breast),growth (NCI/ADR-RES ovarian),growth (SR leukemia)
C/C=C/C1OCC(CC)C(CCC)O1 (stereo unspecified),102%,105%,99.5%,81.1%,101%,110%,99.9%,91.7%,85.4%,94%,94.5%,103%,98.7%,110%,108%,104%,106%,107%,108%,
CCOC(=O)c1cc(Cl)c(O)c(Cl)c1,106%,109%,107%,92.3%,108%,103%,109%,104%,90.8%,89.6%,101%,100%,108%,120%,109%,96.8%,115%,109%,111%,
CC(=O)N(C)N=Nc1ccc(C)cc1,101%,101%,100%,81.6%,92.7%,108%,98.6%,100%,95.6%,112%,102%,112%,83.1%,102%,110%,152%,103%,95.1%,99.1%,
COc1nc2ccccc2s1,100%,108%,99.3%,73.3%,111%,94.6%,90.5%,101%,102%,103%,91.6%,96.3%,93.1%,118%,89.5%,98.6%,110%,91%,99.2%,
NC(=S)N/N=C/c1ccc(OC(=O)COc2ccc(Cl)cc2)cn1,62.8%,93.6%,28.2%,24.9%,74.9%,12.5%,0.332% (active),57.3%,18.6%,16.5%,59.1%,23.9%,120%,59.2%,82.1%,46.5%,56.4%,114%,27.9%,
Nc1ccn(C2OC(CO)C(O)C2F)c(=O)n1 (stereo unspecified),90.1%,96.4%,78.8%,76.8%,92.5%,62.1%,69.8%,88.5%,19.1%,-15.5% (active),73.8%,61.8%,93.2%,84.4%,103%,109%,80.4%,90.8%,73.2%,
CC(=O)Oc1c(Cl)cccc1-c1ccccc1,98.9%,103%,96.6%,84.8%,107%,108%,98.3%,96.9%,101%,107%,99.3%,100%,108%,110%,104%,102%,103%,90.7%,97.3%,
O=C(O)Cc1ccccn1,106%,109%,112%,95.1%,105%,105%,93.9%,94.4%,101%,89.3%,102%,102%,101%,117%,104%,105%,114%,109%,111%,
CCOc1ccc2c(c1)c(C)cc(C)[n+]2CC,97.9%,35.9%,64.6%,65.9%,97%,94.1%,86.2%,88.9%,71.2%,64.6%,52.1%,62.4%,98.5%,58.8%,83.4%,82.3%,76.2%,104%,113%,
CCCCn1cnc2c(=O)[nH]cnc21,107%,97.9%,105%,94.7%,109%,89.7%,98.4%,108%,96.7%,96.2%,108%,115%,98.7%,113%,104%,115%,113%,115%,113%,
CC1CCC(C(C)(C)[N+](C)(C)C)CC1 (stereo unspecified),114%,96.6%,102%,94.8%,95.6%,105%,103%,86.8%,98.4%,101%,102%,100%,104%,98.9%,102%,115%,107%,100%,107%,
Cc1cc(Nc2ccc3c(c2)OCO3)c2cc3c(cc2n1)OCO3,22.5%,44.9%,47%,28.5%,59.7%,50.9%,19.5%,-1.69% (active),-7.98% (active),35.8%,-19.9% (active),25.7%,45%,81.4%,16.2%,-37.2% (active),-45.1% (active),-14.2% (active),-8.22% (active),
Cn1c(=O)[nH]c2ccccc2c1=O,111%,71.6%,96.4%,95.5%,94.3%,105%,85.3%,129%,108%,,112%,103%,123%,110%,108%,111%,112%,,102%,100%
CCNC(=O)OCCc1c2ccccc2nc2ccccc12,111%,115%,119%,92.2%,132%,94.1%,121%,111%,73.7%,76.4%,76.7%,98%,111%,98.1%,109%,,109%,90.2%,119%,
Nc1ncnc(Nc2ccccc2)n1,103%,122%,105%,86.5%,110%,113%,92.7%,128%,104%,96.2%,96.7%,106%,105%,109%,117%,,117%,102%,111%,
CCN(C(=O)Nc1ccccc1Cl)c1ccccc1,114%,111%,113%,91.4%,121%,96.2%,96.2%,102%,110%,,107%,101%,97.1%,,113%,103%,116%,102%,107%,81.4%
O=C1C=C[C@H](O)[C@@]2(CO)O[C@@H]12,-12.4% (active),72.4%,88.7%,48.1%,109%,76.7%,40%,101%,-51% (active),26.9%,,78.2%,126%,90%,115%,27.6%,55%,100%,86.3%,
